# In PubChem BioAssay:
# Where “and” joins values, the source holds several entries; their conditions need not be identical. Equal values may be shown once. Calls of active or inactive are those of the source. Cut-off read from the data, not from the text of the source, unless noted: active = inhibition above about 80%; inactive = the rest.
# Legend:
# [1] = LFS_MB_P medulloblastoma growth inhibition, cell-based, chromothripsis tumors, cisplatin or BGB combos (AID 1671449); conditions: LFS_MB_P medulloblastoma cells;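 note: cells exposed for 96 hours; 0% = vehicle DMSO and 100% = killing by high DMSO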
# [2] = HDN33 neuroblastoma growth inhibition, cell-based, chromothripsis tumors, cisplatin or BGB combos (AID 1671450); conditions: HDN33 neuroblastoma cells, stronger effect = higher value;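 note: cells exposed to compound for four days; 0% = vehicle DMSO and 100% = cell killing by high DMSO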
# [3] = ICB984 medulloblastoma cell growth inhibition, synergistic combos for chromothripsis tumors, cisplatin or BGB combos (AID 1671451; call rule not given here;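 note: cells exposed for 96 hours before readout; 0% = vehicle DMSO and 100% = killing by high DMSO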); conditions: ICB984 medulloblastoma cells, drug combinations, stronger effect = higher value
# [4] = LFS_MB_1R medulloblastoma cell growth inhibition, synergistic combos for chromothripsis tumors, cisplatin or BGB combos (AID 1671452); conditions: LFS_MB_1R medulloblastoma cells, stronger effect = higher value;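 note: cells exposed for 96 hours before readout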
# [5] = HTB85 osteosarcoma cell growth inhibition, synergistic combos for chromothripsis tumors, BGB or cisplatin IC20 combos (AID 1671453); conditions: HTB85 osteosarcoma cells, drug combinations, stronger effect = higher value;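 note: cells exposed for 96 hours before readout; 0% = vehicle DMSO and 100% = high DMSO killing control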
# [6] = CRL2098 osteosarcoma cell growth inhibition, synergistic combos for chromothripsis tumors, BGB or cisplatin IC20 combos (AID 1671454); conditions: CRL2098 osteosarcoma cells, drug combinations, stronger effect = higher value;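 note: cells exposed for 96 h before readout; 0% = vehicle DMSO and 100% = killing by high DMSO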
# [7] = HD-MB03 medulloblastoma cell growth inhibition, synergistic combos for chromothripsis tumors, BGB or cisplatin IC20 combos (AID 1671455; in the data active = inhibition above about 83%;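 note: 0% = vehicle DMSO and 100% = high DMSO as cytotoxic control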); conditions: HD-MB03 medulloblastoma cells, stronger effect = higher value
# [8] = UWB1.289 ovarian carcinoma cell growth inhibition, synergistic combos for chromothripsis tumors, BGB or cisplatin combos (AID 1671456); conditions: UWB1.289 ovarian carcinoma cells, stronger effect = higher value;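 note: cells exposed to compound for four days; 0% = vehicle DMSO and 100% = killing by high DMSO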
# [9] = LFS_MB_2R medulloblastoma cell growth inhibition, synergistic combos for chromothripsis tumors, cisplatin combos (AID 1671457); conditions: LFS_MB_2R medulloblastoma cells, stronger effect = higher value;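 note: cells exposed to compound for four days before readout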
# [10] = MDA-MB-436 breast carcinoma cell growth inhibition, synergistic combos for chromothripsis tumors, BGB or cisplatin combos (AID 1671458; call rule not given here;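 note: cells exposed for 96 hours; 0% = vehicle DMSO and 100% = killing by high DMSO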); conditions: MDA-MB-436 breast carcinoma growth inhibition, drug combinations, stronger effect = higher value
# [11] = UWB1.289_BRCA1 ovarian cancer growth, cell-based, BGB or cisplatin combinations (AID 1671459); conditions: UWB1.289 BRCA1 ovarian carcinoma, drug combinations, stronger effect = higher value
# [12] = human astrocyte viability loss, single and combined drugs, cytotoxicity control for chromothriptic childhood tumor combination screen, cell-based, BGB or cisplatin IC20 combos (AID 1671460); conditions: Human astrocytes, drug combinations, stronger effect = higher value;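 note: cells exposed to compounds for 96 hours before viability readout; 0% = vehicle and 100% = killing control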
# [13] = growth inhibition of BT084 medulloblastoma cells, cell-based, ICGC_MB145, cisplatin and BGB IC40 combos (AID 1671461); conditions: drug combinations, stronger effect = higher value;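 note: cells exposed to drugs for 96 hours; 0% = vehicle DMSO and 100% = high DMSO full killing control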
# [14] = growth inhibition of RCMB18 medulloblastoma cells, cell-based, cisplatin and BGB IC40 combos (AID 1671462); conditions: stronger effect = higher value;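 note: cells exposed to compound for four days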
# [15] = growth inhibition of CRL1545 osteosarcoma cells, cell-based, cisplatin and BGB IC20 combos (AID 1671464); conditions: stronger effect = higher value;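 note: cells exposed to compound for 96 hours before readout; 0% = vehicle DMSO and 100% = high DMSO killing control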
# [16] = measured here: combination with BGB IC40, at 0.05 µM
# [17] = measured here: with BGB IC20 combination, at 0.5 µM
# [18] = measured here: with cisplatin IC20 combination, at 0.5 µM
# [19] = measured here: combination with cisplatin, at 0.5 µM
# [20] = measured here: combination with cisplatin, at 5 µM
compound,measurement,setting,value
CNc1cc(-c2cccc(Cl)c2Cl)nc(N)n1,inhibition,"[1]; at 0.5 µM, stronger effect = higher value",-8.18% (inactive) and -26.7% (inactive)
same,inhibition,"[1]; measured here: combination with BGB IC20, at 0.005 µM",12.7% and 6.36%
same,inhibition,"[1]; measured here: combination with BGB IC40, at 0.005 µM",-26.9% and -34.5%
same,inhibition,[1]; [16],-17.6% and -7.49%
same,inhibition,"[1]; measured here: combination with cisplatin, at 0.5 µM, stronger effect = higher value",-22.4% and -20%
same,inhibition,"[1]; measured here: combination with cisplatin, at 5 µM, stronger effect = higher value",-7.76% and -6.35%
same,inhibition,"[2]; BGB combo, at 5 µM",48.2% and 55.5%
same,inhibition,[2]; at 0.5 µM,-17.8% (inactive) and -6.13% (inactive)
same,inhibition,"[2]; cisplatin combo, at 5 µM",48.9% and 48.7%
same,inhibition,[2]; [17],-27.7% and -11%
same,inhibition,[2]; [18],-24.8% and -0.815%
same,inhibition,"[2]; single agent, at 5 µM",76.2% and 85.6%
same,inhibition,"[3]; BGB IC20 combo, at 0.005 µM",-21.8% and -29.5%
same,inhibition,"[3]; BGB IC40 combo, at 0.005 µM",-56.1% and -31.8%
same,inhibition,"[3]; BGB IC40 combo, at 0.05 µM",-22.7% and -34.1%
same,inhibition,[3]; at 0.5 µM,-44.2% (inactive) and -25.3% (inactive)
same,inhibition,"[3]; cisplatin combo, at 0.05 µM",-27.5% and -41.1%
same,inhibition,"[3]; cisplatin combo, at 0.5 µM",-72.1% and -45.6%
same,inhibition,"[3]; cisplatin combo, at 5 µM",-47.7% and -22.7%
same,inhibition,"[3]; measured here: 5 uM single agent, at 5 µM",-10.2% and -10.7%
same,inhibition,[4]; at 0.5 µM,-34.6% (inactive) and -4.83% (inactive)
same,inhibition,[4]; [16],-68.3% and -4.85%
same,inhibition,[4]; [19],-61.7% and -26.6%
same,inhibition,[4]; [20],-37.7% and -6.6%
same,inhibition,[5]; at 0.5 µM,-10% (inactive) and -11.4% (inactive)
same,inhibition,"[5]; measured here: with BGB IC20, at 0.5 µM",-16.2% and -6.99%
same,inhibition,"[5]; measured here: with BGB IC20, at 5 µM",35.9% and 44.4%
same,inhibition,"[5]; measured here: with cisplatin IC20, at 0.5 µM",-19.3% and -24.6%
same,inhibition,"[5]; measured here: with cisplatin IC20, at 5 µM",46.5% and 52.3%
same,inhibition,"[5]; single agent, at 5 µM",86.8% and 87.8%
same,inhibition,[6]; at 0.5 µM,-44.3% (inactive) and -58.9% (inactive)
same,inhibition,"[6]; measured here: combination with BGB at IC20, at 0.5 µM",-56.3% and -39.2%
same,inhibition,"[6]; measured here: combination with cisplatin at IC20, at 0.5 µM",-66.3% and -96.2%
same,inhibition,[7]; at 0.5 µM,7.62% (inactive) and 7.36% (inactive)
same,inhibition,"[7]; measured here: combo with BGB at IC20, at 0.5 µM",6.39% and 25.3%
same,inhibition,"[7]; measured here: combo with cisplatin at IC20, at 0.5 µM",10.3% and -5.76%
same,inhibition,[8]; at 0.5 µM,-17.7% (inactive) and -11.8% (inactive)
same,inhibition,"[8]; measured here: inhibition with BGB combination, at 0.05 µM",-38.9% and -10.5%
same,inhibition,"[8]; measured here: inhibition with cisplatin combination, at 0.05 µM",-22.8% and -21.6%
same,inhibition,[9]; at 0.5 µM,-20.6% (inactive) and -7.54% (inactive)
same,inhibition,[9]; [19],-10.7% and -19.4%
same,inhibition,[9]; [20],-1.17% and -0.403%
same,inhibition,[10]; at 0.5 µM,-4.77% (inactive) and 5.99% (inactive)
same,inhibition,"[10]; measured here: BGB combination, at 0.5 µM",-12.3% and -2.46%
same,inhibition,"[10]; measured here: BGB combination, at 5 µM",12% and 36.8%
same,inhibition,"[10]; measured here: cisplatin combination, at 0.5 µM",-5.91% and 6.1%
same,inhibition,"[10]; measured here: cisplatin combination, at 5 µM",53.8% and 59%
same,inhibition,"[11]; BGB combination, concentration series, at 5 µM",25.6% and 35%
same,inhibition,[11]; at 0.5 µM,-10.5% (inactive) and -13.3% (inactive)
same,inhibition,"[11]; cisplatin combination, concentration series, at 5 µM",31% and 30.9%
same,inhibition,[12]; at 0.5 µM,-0.46% (inactive) and -4.98% (inactive)
same,inhibition,"[12]; measured here: combo with BGB IC20, at 0.5 µM",-4.03% and -6.91%
same,inhibition,"[12]; measured here: combo with cisplatin IC20, at 0.5 µM",5.16% and -6.91%
same,inhibition,[13]; at 0.5 µM,-12.1% (inactive) and 5.54% (inactive)
same,inhibition,"[13]; cisplatin combination, at 0.5 µM",-10.6% and -1.11%
same,inhibition,"[13]; cisplatin combination, at 5 µM",8.87% and -169%
same,inhibition,"[13]; measured here: BGB IC40 combination 0.05 uM, at 0.05 µM",37% and -7.52%
same,inhibition,"[13]; single agent, at 5 µM",37.7% and 19.1%
same,inhibition,[14]; at 0.5 µM,-17.1% (inactive) and -8.27% (inactive)
same,inhibition,"[14]; cisplatin combo, at 5 µM",-4.48% and -9.87%
same,inhibition,"[14]; measured here: BGB IC40 combination, at 0.05 µM",-4.59% and 4.5%
same,inhibition,[14]; [19],-16.3% and -34.1%
same,inhibition,"[14]; single agent, at 5 µM",-7.05% and 22%
same,inhibition,[15]; at 0.5 µM,-60.9% (inactive) and -11.4% (inactive)
same,inhibition,[15]; [17],-68.8% and -40.3%
same,inhibition,[15]; [18],-56.9% and 1.42%
same,inhibition,"[15]; single agent, at 0.05 µM",-40.9% and -9.94%
same,inhibition,"[15]; single agent, at 5 µM",58.9% and 60.8%
